# Source: PubChem BioAssay (EPA / NIEHS)
# Records with an inconclusive call do not appear. The source holds several records for some structures; these can differ, active in one and inactive in another. The source made the active and inactive calls. How the source made its calls: active means hit-call score of the fitted dose curve at least 0.9, where 1 is the maximum; inconclusive means response in the unintended direction; inactive means score below 0.9.
# Legend:
# [1] = target: rat Thyrotropin Releasing Hormone Receptor (TRH), Trhr (gene 25570) (UniProt Q01717); assay: NVS_GPCR_rTRH: NovaScreen (NVS) G Protein-Coupled Receptor Assay for rat Thyrotropin Releasing Hormone Receptor (TRH) (AID 2283329);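 further: hit means lower bound tracer signal versus DMSO baseline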
# Chain of rat Thyrotropin Releasing Hormone Receptor (TRH), Trhr (gene 25570) (Q01717 whole entry, looked up): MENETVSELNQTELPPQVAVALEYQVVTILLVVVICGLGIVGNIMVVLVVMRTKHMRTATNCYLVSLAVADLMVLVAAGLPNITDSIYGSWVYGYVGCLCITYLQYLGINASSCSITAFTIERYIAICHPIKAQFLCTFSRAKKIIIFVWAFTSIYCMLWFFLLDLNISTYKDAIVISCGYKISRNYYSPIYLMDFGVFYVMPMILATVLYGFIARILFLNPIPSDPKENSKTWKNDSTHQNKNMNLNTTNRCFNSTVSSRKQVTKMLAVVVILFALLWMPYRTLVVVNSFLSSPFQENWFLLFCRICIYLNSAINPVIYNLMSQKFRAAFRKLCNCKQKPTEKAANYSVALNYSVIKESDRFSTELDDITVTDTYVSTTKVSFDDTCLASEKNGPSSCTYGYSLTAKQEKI
# Summary of the method: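 Competitive radioligand binding on rat forebrain membrane preparations, with filtration and scintillation readout after 4 h. Primary testing in duplicate at 25 uM; actives confirmed in concentration-response. DMSO defined baseline.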
# [2] = target: Sodium channel protein type 1 subunit alpha (Rattus norvegicus) (UniProt P04774); assay: NVS_IC_rNaCh_site2: NovaScreen (NVS) Ion Channel Assay for rat Sodium Channel, Site 2 (NaCh) (AID 2283322);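 further: hit means loss of radioligand binding signal relative to DMSO so AC50 marks displacement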
# Summary of the method: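 Membranes: rat forebrain. Format: competitive radioligand displacement, filter separation, scintillation readout, 1 h exposure. Primary screen in duplicate at 25 uM; actives retested in concentration series.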
# [3] = target: human Peripheral-type Benzodiazepine Receptor (PBR), TSPO (gene 706) (UniProt P30536); assay: NVS_MP_hPBR: NovaScreen (NVS) Membrane Protein Assay for human Peripheral-type Benzodiazepine Receptor (PBR) (AID 2283331);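 further: hits reduce radioligand binding relative to DMSO baseline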
# Chain of human Peripheral-type Benzodiazepine Receptor (PBR), TSPO (gene 706) (P30536 whole entry, looked up): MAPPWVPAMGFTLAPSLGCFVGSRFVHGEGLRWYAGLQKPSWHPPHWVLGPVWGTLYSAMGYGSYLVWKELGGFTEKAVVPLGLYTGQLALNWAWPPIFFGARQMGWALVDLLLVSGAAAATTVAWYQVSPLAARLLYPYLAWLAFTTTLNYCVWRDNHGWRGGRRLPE
# Summary of the method: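 Human colonic cell membranes were incubated with test chemical for 1 hour; radioligand binding was measured by filter-based scintillation counting. Primary screen ran in duplicate at 25 uM, with actives followed in concentration series; loss of signal versus DMSO baseline.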
# [4] = target: human Androgen Receptor (AR), AR (gene 367) (UniProt P10275); assay: NVS_NR_hAR: NovaScreen (NVS) Nuclear Receptor Binding Assay for human Androgen Receptor (AR) (AID 2283332)
# Chain of human Androgen Receptor (AR), AR (gene 367) (P10275 whole entry, looked up): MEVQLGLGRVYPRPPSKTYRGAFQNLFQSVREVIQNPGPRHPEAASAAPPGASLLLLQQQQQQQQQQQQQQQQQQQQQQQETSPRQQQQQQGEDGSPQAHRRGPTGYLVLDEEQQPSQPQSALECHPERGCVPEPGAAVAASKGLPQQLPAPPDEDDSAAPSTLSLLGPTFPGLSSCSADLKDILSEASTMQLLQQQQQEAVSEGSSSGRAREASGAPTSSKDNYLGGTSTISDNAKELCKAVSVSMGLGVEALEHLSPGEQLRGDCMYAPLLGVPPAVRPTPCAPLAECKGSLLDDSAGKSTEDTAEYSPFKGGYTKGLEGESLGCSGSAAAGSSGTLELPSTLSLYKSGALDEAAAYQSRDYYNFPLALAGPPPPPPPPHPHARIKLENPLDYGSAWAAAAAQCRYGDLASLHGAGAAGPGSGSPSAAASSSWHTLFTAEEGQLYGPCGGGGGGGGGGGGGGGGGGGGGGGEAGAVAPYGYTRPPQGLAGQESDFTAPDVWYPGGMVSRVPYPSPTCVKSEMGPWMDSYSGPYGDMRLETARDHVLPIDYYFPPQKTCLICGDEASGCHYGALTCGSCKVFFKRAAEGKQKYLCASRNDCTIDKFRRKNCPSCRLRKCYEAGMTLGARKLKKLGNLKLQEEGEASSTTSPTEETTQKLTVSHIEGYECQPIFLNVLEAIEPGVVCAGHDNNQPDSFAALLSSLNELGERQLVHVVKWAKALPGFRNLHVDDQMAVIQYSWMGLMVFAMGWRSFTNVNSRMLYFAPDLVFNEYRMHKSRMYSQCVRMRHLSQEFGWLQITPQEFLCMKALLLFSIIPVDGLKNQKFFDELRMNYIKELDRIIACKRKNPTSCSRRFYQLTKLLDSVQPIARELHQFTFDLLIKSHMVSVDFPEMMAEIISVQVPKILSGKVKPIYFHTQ
# Method: NVS_NR_hAR is a biochemical, single-readout assay that uses extracted gene-proteins from LnCAP in a cell-free assay. Measurements were taken 20 hours after chemical dosing in a 96-well plate.NVS_NR_hAR is one of one assay component(s) measured or calculated from the NVS_NR_hAR assay. It is designed to make measurements of radioligand binding, a form of binding reporter, as detected with scintillation counting signals by Lysate-based radiodetection technology.Data from the assay component NVS_NR_hAR was analyzed into 1 assay endpoint. This assay endpoint, NVS_NR_hAR, was analyzed in the positive analysis fitting direction relative to DMSO as the negative control and baseline of activity. Using a type of binding reporter, loss-of-signal activity can be used to understand changes in the binding as they relate to the gene AR. Furthermore, this assay endpoint can be referred to as a primary readout, because the performed assay has only produced 1 assay endpoint. To generalize the intended target to other relatable targets, this assay endpoint is annotated to the nuclear receptor intended target family, where the subfamily is steroidal.
# Binding assays used specific radioligands (tritiated, iodinated) with non-radioactive competitive displacement ligands in agonist or antagonist protocols (as indicated) and various reference compounds and inhibitors to titrate specific binding to receptors and transporters. Most enzyme assays (CYPs, kinases, phosphatases, proteases, HDACs) used recombinant protein and specific substrates (fluorescence mostly, some colorimetric and radioactive) and inhibitors, followed by a biochemical separation of substrate and product. All assays for the biochemical HTS were initially run in duplicate at a single concentration (10 uM for CYP450 assays and 25 uM for all others). […] Each assay was run with positive and negative controls, and concurrent controls on every plate. The follow-up (secondary) screen tested active chemical-pairs in concentration series, as well as a few additional assays not tested in the primary screen, some selected negative inactives, and several cases re-run in the concentration series for confirmatory purposes.
# [5] = target: bovine Estrogen Receptor (ER), ESR1 (gene 407238) (UniProt P49884); assay: NVS_NR_bER: NovaScreen (NVS) Nuclear Receptor Binding Assay for bovine Estrogen Receptor (ER) (AID 2283345);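 further: actives lower the bound radioligand count which means they displace the ER ligand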
# Chain of bovine Estrogen Receptor (ER), ESR1 (gene 407238) (P49884 whole entry, looked up): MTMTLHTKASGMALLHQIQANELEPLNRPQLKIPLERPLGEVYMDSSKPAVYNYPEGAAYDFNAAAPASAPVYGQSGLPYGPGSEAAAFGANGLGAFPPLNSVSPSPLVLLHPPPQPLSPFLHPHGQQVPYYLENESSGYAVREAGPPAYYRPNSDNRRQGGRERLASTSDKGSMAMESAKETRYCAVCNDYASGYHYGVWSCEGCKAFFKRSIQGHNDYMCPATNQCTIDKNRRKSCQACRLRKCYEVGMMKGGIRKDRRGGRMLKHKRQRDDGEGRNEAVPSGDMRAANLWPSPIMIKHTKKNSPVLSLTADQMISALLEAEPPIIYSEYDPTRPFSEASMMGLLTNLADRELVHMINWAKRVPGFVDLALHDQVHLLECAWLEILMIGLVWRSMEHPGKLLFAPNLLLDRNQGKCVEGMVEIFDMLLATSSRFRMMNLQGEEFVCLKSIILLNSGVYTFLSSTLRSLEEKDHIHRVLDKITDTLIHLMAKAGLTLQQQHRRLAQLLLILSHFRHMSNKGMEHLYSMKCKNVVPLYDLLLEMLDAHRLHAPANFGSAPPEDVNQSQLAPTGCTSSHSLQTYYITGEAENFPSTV
# Summary of the method: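 Displacement of a radioligand from estrogen receptor in bovine uterine membrane preparations; scintillation signal taken at 18 hours, DMSO as baseline. Single-concentration duplicates (25 uM) preceded concentration-response follow-up of actives.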
# [6] = target: chimpanzee Androgen Receptor (AR), AR (gene 747460) (UniProt O97775); assay: NVS_NR_cAR: NovaScreen (NVS) Nuclear Receptor Binding Assay for chimpanzee Androgen Receptor (AR) (AID 2283346)
# Chain of chimpanzee Androgen Receptor (AR), AR (gene 747460) (O97775 whole entry, looked up): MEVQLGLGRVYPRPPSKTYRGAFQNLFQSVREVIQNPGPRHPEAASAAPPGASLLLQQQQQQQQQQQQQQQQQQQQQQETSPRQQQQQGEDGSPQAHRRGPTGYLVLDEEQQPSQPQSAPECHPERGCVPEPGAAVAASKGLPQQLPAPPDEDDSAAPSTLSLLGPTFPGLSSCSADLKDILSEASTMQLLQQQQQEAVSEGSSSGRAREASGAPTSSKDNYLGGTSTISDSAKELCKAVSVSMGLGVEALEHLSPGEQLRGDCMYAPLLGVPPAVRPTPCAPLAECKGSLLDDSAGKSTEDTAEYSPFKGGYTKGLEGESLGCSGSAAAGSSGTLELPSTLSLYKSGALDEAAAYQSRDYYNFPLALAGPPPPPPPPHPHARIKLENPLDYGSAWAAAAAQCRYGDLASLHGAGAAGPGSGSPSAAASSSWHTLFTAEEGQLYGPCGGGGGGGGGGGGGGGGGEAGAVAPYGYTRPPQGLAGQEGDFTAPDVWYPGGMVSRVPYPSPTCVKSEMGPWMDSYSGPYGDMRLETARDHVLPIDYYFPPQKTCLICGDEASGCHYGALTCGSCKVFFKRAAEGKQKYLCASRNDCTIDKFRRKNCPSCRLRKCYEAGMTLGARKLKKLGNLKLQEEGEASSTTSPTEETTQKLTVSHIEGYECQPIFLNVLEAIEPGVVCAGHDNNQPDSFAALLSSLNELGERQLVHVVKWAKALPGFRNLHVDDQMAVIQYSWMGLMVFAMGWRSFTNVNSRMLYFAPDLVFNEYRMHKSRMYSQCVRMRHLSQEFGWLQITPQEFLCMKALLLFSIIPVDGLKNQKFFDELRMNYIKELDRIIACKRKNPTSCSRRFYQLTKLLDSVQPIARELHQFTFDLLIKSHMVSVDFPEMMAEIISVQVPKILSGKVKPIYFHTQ
# Summary of the method: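 Cell-free radioligand displacement using receptor protein extracted from Sf9/Sf21 cells; bound radioligand measured by scintillation counting 72 hours after chemical dosing. Loss of signal versus DMSO baseline indicates binding; primary screen single-concentration in duplicate at 25 uM, actives followed in concentration series.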
# [7] = target: rat Peripheral-type Benzodiazepine Receptor (PBR), Tspo (gene 24230) (UniProt P16257); assay: NVS_MP_rPBR: NovaScreen (NVS) Membrane Protein Assay for rat Peripheral-type Benzodiazepine Receptor (PBR) (AID 2283335)
# Chain of rat Peripheral-type Benzodiazepine Receptor (PBR), Tspo (gene 24230) (P16257 whole entry, looked up): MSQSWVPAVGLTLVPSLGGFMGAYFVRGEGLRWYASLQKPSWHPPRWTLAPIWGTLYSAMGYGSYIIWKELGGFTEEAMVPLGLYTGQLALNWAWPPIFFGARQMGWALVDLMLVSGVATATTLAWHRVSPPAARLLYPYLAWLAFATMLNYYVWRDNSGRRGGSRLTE
# Summary of the method: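 Rat kidney membranes; radioligand binding with displacement, filter-based scintillation counting, 1 h incubation. Primary screen in duplicate at 25 uM, actives followed in concentration series; loss of binding vs DMSO.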
# [8] = target: rat Adrenergic Receptor, Alpha 2 (Adra2), Non-selective Binding, Adra2a (gene 25083) (UniProt P22909); assay: NVS_GPCR_rAdra2_NonSelective: NovaScreen (NVS) G Protein-Coupled Receptor Assay for rat Adrenergic Receptor, Alpha 2 (Adra2), Non-selective Binding (AID 2283299)
# Chain of rat Adrenergic Receptor, Alpha 2 (Adra2), Non-selective Binding, Adra2a (gene 25083) (P22909 whole entry, looked up): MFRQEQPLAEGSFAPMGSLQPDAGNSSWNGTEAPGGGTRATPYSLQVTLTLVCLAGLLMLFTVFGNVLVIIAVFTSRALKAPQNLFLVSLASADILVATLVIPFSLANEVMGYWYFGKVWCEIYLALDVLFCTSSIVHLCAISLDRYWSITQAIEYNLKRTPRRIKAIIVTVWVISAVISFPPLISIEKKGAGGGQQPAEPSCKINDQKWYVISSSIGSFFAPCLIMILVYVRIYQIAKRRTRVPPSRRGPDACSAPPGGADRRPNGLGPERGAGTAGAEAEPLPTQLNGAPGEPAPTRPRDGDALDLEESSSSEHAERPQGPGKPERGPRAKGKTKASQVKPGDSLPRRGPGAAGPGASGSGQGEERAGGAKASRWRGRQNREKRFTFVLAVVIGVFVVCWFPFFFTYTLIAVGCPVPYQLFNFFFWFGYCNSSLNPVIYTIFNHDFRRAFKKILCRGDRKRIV
# Summary of the method: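 Rat cortical membranes, radioligand competitive displacement read by filter-based scintillation counting 1.25 hours after dosing. Primary screen in duplicate at 25 uM; actives followed up in concentration series.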
# [9] = target: rat Neonicotinoid receptor (NNR), Chrna7 (gene 25302) (UniProt Q05941); assay: NVS_LGIC_rNNR_BungSens: NovaScreen (NVS) Ligand-Gated Ion Channel Assay for rat Neonicotinoid receptor (NNR) (AID 2283315)
# Chain of rat Neonicotinoid receptor (NNR), Chrna7 (gene 25302) (Q05941 whole entry, looked up): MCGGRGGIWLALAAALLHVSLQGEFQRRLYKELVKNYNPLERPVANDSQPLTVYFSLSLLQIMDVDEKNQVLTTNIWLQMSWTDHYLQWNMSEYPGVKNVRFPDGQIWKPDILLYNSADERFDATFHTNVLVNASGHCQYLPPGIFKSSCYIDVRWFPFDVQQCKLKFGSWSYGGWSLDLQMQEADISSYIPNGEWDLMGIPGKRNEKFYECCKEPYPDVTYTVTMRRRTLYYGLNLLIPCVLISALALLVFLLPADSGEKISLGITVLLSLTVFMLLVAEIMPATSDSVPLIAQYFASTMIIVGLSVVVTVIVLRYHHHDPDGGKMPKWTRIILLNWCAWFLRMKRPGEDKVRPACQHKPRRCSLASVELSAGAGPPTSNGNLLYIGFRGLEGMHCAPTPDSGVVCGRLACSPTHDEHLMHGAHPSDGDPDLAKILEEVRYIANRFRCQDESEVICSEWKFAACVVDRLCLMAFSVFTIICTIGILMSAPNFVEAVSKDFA
# Summary of the method: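 Radioligand displacement binding on rat cortical membranes, 2.5 h incubation, filtration and scintillation counting. Loss of specific binding fitted relative to DMSO.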
# [10] = NVS_IC_rCaBTZCHL: NovaScreen (NVS) Ion Channel Assay for Calcium Channel, Type L, Benzothiazepine Site (CaBTZCHL) (AID 2283337)
# Summary of the method: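 Scintillation counting of filter-bound radioligand gave the read-out, with reduced binding versus DMSO scored as activity. Membranes came from rat cortex and were read 1.5 h after compound addition. Chemicals were screened first in duplicate at 25 uM.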
smiles,measurement,setting,value
CCCCOC(=O)[C@H](C)O,outcome,[1],inactive
CC(=O)c1ccccc1N,AC50,[2],1.65 µM (active)
CCCCOC(=O)C(C)O (stereo unspecified),outcome,[1],inactive
Cc1ccc([N+](=O)[O-])c(C)c1,outcome,[1],inactive
CCCC(=O)OCC(COC(=O)CCC)OC(=O)CCC,outcome,[2],inactive
same,outcome,[3],inactive
COc1ccccc1C=O,outcome,[2],inactive
C[C@]12CC[C@H]3C(=CCc4cc(O)ccc43)[C@@H]1CCC2=O,outcome,[1],inactive
same,AC50,[4],0.661 µM (active)
same,AC50,[5],0.0129 µM (active)
same,AC50,[6],5.87 µM (active)
same,outcome,[6],inactive
CCN=c1cc2oc3cc(NCC)c(C)cc3c(-c3ccccc3C(=O)OCC)c-2cc1C,outcome,[1],inactive
same,AC50,[3],0.443 µM (active)
same,AC50,[7],5.08 µM (active)
same,AC50,[5],8.97 µM (active)
O=C1OC(=O)c2ccc3c4c(ccc1c24)C(=O)OC3=O,outcome,[2],inactive
CC(C)(C)c1cc(CCC(=O)NCCCCCCNC(=O)CCc2cc(C(C)(C)C)c(O)c(C(C)(C)C)c2)cc(C(C)(C)C)c1O,outcome,[2],inactive
c1ccc(C[P+](c2ccccc2)(c2ccccc2)c2ccccc2)cc1,AC50,[8],17.8 µM (active)
same,AC50,[9],25 µM (active)
same,AC50,[2],5.54 µM (active)
same,AC50,[10],4.8 µM (active)
CCCCCCCC/C=C\CCCCCCCC(=O)OCC(O)CO (stereo unspecified),outcome,[1],inactive
same,AC50,[3],25 µM (active)
same,outcome,[6],inactive
O=C=NCc1cccc(CN=C=O)c1,outcome,[2],inactive
same,AC50,[3],4.21 µM (active)
CCN(CC)c1ccc2c(c1)Oc1cc(N(CC)CC)ccc1C21OC(=O)c2ccccc21,AC50,[9],3.48 µM (active)
same,outcome,[2],inactive
same,outcome,[3],inactive
O=c1cccc[nH]1,outcome,[9],inactive
CC(C)(C)c1cc(Cc2cc(C(C)(C)C)c(O)c(C(C)(C)C)c2)cc(C(C)(C)C)c1O,outcome,[1],inactive
Oc1ccc(C2(c3ccc(O)c(C4CCCCC4)c3)CCCCC2)cc1C1CCCCC1,outcome,[2],inactive
CCN=C1C=CC(=C(c2ccc(N(CC)CC)cc2)c2ccc(N(CC)CC)cc2)c2ccccc21,outcome,[1],inactive
same,AC50,[3],0.0669 µM (active)
same,AC50,[7],0.185 µM (active)
same,AC50,[6],3.61 µM (active)
Nc1c(Br)cc([N+](=O)[O-])cc1Br,outcome,[9],inactive
COCCOCCC[Si](C)(O[Si](C)(C)C)O[Si](C)(C)C,outcome,[1],inactive
Brc1ccccn1,outcome,[2],inactive
C#CC(O)CCC (stereo unspecified),outcome,[4],inactive
same,outcome,[6],inactive
O=C=Nc1cccc2c(N=C=O)cccc12,AC50,[3],0.353 µM (active)
Cc1ccc(S(=O)(=O)C(I)I)cc1,AC50,[3],23.2 µM (active)
same,AC50,[7],7.18 µM (active)
CC(C)(C)C(=O)C1C(=O)c2ccccc2C1=O,outcome,[5],inactive
CCCCCCCCCc1ccc(OCCO)cc1,AC50,[3],2.84 µM (active)
same,outcome,[5],inactive
CCc1cc(Cc2cc(CC)c(N)c(CC)c2)cc(CC)c1N,AC50,[7],6.66 µM (active)
same,outcome,[5],inactive
O=C1c2c(O)ccc(Nc3ccc(CCO)cc3)c2C(=O)c2c([N+](=O)[O-])ccc(O)c21,AC50,[3],9.9 µM (active)
same,AC50,[4],13.8 µM (active)
same,AC50,[7],2.38 µM (active)
same,outcome,[6],inactive
CCN(CC)c1ccc(C=O)cc1,outcome,[3],inactive
same,outcome,[7],inactive
Cc1cc(O)c(C(C)(C)C)cc1C(C)(C)C,outcome,[5],inactive
O=C(c1ccccc1)c1ccc(Cl)cc1,AC50,[7],12.6 µM (active)
CCC(Cc1c(I)cc(I)c(N)c1I)C(=O)O (stereo unspecified),outcome,[1],inactive
same,outcome,[5],inactive
O=C1c2ccccc2C(=O)c2c(Cl)cccc21,AC50,[4],2.06 µM (active)
same,AC50,[6],0.93 µM (active)
O=C1C=CC(=O)N1c1ccc(Cc2ccc(N3C(=O)C=CC3=O)cc2)cc1,outcome,[5],inactive
CC(C)Nc1ccc(NC(C)C)c2c1C(=O)c1ccccc1C2=O,AC50,[3],3.66 µM (active)
same,AC50,[7],0.666 µM (active)
O=C(c1ccccc1)c1ccc(O)cc1O,outcome,[1],inactive
same,outcome,[7],inactive
same,outcome,[10],inactive
same,AC50,[5],8.41 µM (active)
same,AC50,[6],9.97 µM (active)
same,outcome,[6],inactive
CCCCCCCCCCCCCC[P+](CCCC)(CCCC)CCCC,AC50,[3],3.52 µM (active)
same,AC50,[7],12.2 µM (active)
same,AC50,[5],38.3 µM (active)
same,AC50,[6],23.1 µM (active)
CCCCCCCCn1sc(Cl)c(Cl)c1=O,AC50,[5],12.7 µM (active)
CCCCCCCC/C=C\CCCCCCCC(=O)N(C)CC(=O)O,outcome,[3],inactive
same,outcome,[7],inactive
same,outcome,[5],inactive
CCN(CC)c1ccc(C=O)c(O)c1,outcome,[3],inactive
same,AC50,[4],3.82 µM (active)
same,outcome,[7],inactive
same,AC50,[6],0.298 µM (active)
CCCCCCCCCCCCC[N+](C)(C)Cc1ccccc1,AC50,[3],25.5 µM (active)
same,outcome,[5],inactive
CC(=O)CCC(C)C,outcome,[6],inactive
